Growth data for 40 molecules are collected here from PubChem BioAssay (NCI).

The panel holds about 83,000 compounds, 20% with a hit somewhere; the sample as a whole holds those more often.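 Activity criterion: percent growth below 10, measured after cells in 96-well plates were exposed to a single compound concentration for 48 hours.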 Unmarked numbers belong to inactive results. The source made the active and inactive calls.

The subject of this assay is MDA-MB-435 melanoma. Put plainly: NCI-60 one-dose screen, 48 h (100 = growth as untreated, 0 = no growth, -100 = all killed). The conditions noted are these: 10 µM unless noted. The protocol:
Growth inhibition of the MDA-MB-435 human Melanoma tumor cell line is measured as a screen for anti-cancer activity. Cells are grown in 96 well plates and exposed to the test compound for 48 hours. Compounds are tested at a single concentration, which is 10^-5 M for most compounds. The reported endpoint is percent growth (GI% or GIPRCNT), where numbers from 0 - 100% represent growth inhibition, and numbers from -100% - 0 represent cell death. For example, a value of 40 represents 60% growth inhibition. A value of 0 means no net growth occurred over the course of the experiment. A value of -40 indicates 40% of cells at the beginning of the experiment died by the end of the experiment. A value of -100 means all cells are dead at the end of the experiment.
NCI-60 Human Tumor Cell Lines Screen was performed using the standard one-dose NCI protocol, which is described in more detail at https://dtp.cancer.gov/discovery_development/nci-60/default.htm.
Compounds with GIPRCNT values below 10 were considered active. Activity score was based on GIPRCNT using the following formula: […]
Score is 0 for GIPRCNT values of 100 or above, 50 for GIPRCNT values of 0, and 100 for GIPRCNT values of -100.
For `Cc1ncc(C(=O)Nc2ccc(CN3CCN(C)CC3)c(C(F)(F)F)c2)cc1C#Cc1cnc(N)cc1C#N`, the growth was -95.8% (active). As to `O=C1c2ccccc2C(=O)c2c([N+](=O)[O-])ccc(Cl)c21`, the growth is 106%. For the molecule `Cc1c(C(=O)NCCC(=O)NO)sc2ncnc(Nc3ccc(F)c(Cl)c3)c12`, the growth was 102%. `CCOc1ccc(Nc2nc(-c3ccc4c(c3)NC(=O)CO4)cs2)cc1`: the growth is 30.7%. The same measure for `COc1ccc(/C=C/c2nc(Nc3ccc(S(=O)(=O)Nc4cc(C)on4)cc3)c3ccccc3n2)cc1`: 39.3%. In the case of `O=c1[nH]nc(-c2ccccc2)c2sc3ncc(-c4ccc(Br)cc4)n3c12`, the growth is -25.7% (active).

As for `CC(C)N1C(=O)S/C(=C2/SC(=O)N(C(C)C)C2=O)C1=O`, the growth was 100%. `O=[N+]([O-])c1ccc(NC(=S)N/N=C/c2cc3ccccc3n3nnnc23)cc1`: the growth is 82.4%.

Regarding `C=C(C)[C@@H]1CC[C@]2(C(=O)N3CCN(C)CC3)CC[C@]3(C)[C@H](CC[C@@H]4[C@@]5(C)CC[C@H](OCCC#N)C(C)(C)[C@@H]5CC[C@]43C)[C@@H]12`, the growth is 107%.

With `CCc1c(Cl)nc(N)nc1Nc1ccc(C)c(C)c1`, the growth is 99.6%. As to `O=C(/C=C(/C=C/c1coc2ccccc12)OB(F)F)/C=C/c1coc2ccccc12`, the growth was 48.1%. In the case of `CCCCCCCCO/N=C\c1c2c(O)c3c(O)c(C)c4c(c3c1O)C(=O)C(C)(O/C=C\C(OC)C(C)C(OC(C)=O)C(C)C(O)C(C)C(O)C(C)/C=C\C=C(\C)C(=O)N2)O4` (stereo not given), the growth was 13.5%. `COC1=CC(=O)c2ccccc2C1=O`: the growth is -48.2% (active).

In the case of `Nc1c(C(=O)Nc2cccc3cnccc23)sc2nc3c(cc12)CN(Cc1ccccc1)CC3`, the growth is 108%. Turning to `CC(C)=CCC[C@](C)(O)[C@H]1CC[C@]2(C)[C@@H]1CC[C@@H]1[C@@]3(C)C/C(=C/c4ccccc4)C(=O)C(C)(C)[C@@H]3CC[C@]12C`, the growth is 90.3%. For the molecule `O=C(/C=C/c1ccc(F)cc1)c1ccc(NC(=O)N2CCN(c3cc4c(cc3F)c(=O)c(C(=O)O)cn4C3CC3)CC2)cc1`, the growth is 95.3%.

For the molecule `CCCOC(=O)N[C@H]1CCc2c(Cl)c(OC)c(OC)c(OC)c2-c2ccc(SC)c(=O)cc21`, the growth is -26.9% (active). As for `NS(=O)(=O)c1ccc(CCN2C(=O)c3cc(Cl)c(Cl)cc3C2=O)cc1`, the growth was 108%. Regarding `Cn1ccnc1C(=O)/C=C/c1ccc(CC(=O)Nc2ccc(F)cc2)cc1`, the growth is 19.7%. The same measure for `CC(=O)[C@H]1CCC/C=C/[C@@H]2C[C@H](O)C[C@H]2[C@H](O)/C=C/C(=O)O1`: 8.17% (active); for `COc1cc(C=O)ccc1OC1OC(COC(C)=O)C(OC(C)=O)C(OC(C)=O)C1OC(C)=O` (stereo not given): 107%. On to `O=C(N/N=C/c1cc2ccccc2n2nnnc12)Nc1ccccc1`, for which the growth is 102%. On to `C=C1C(=O)O[C@H]2[C@H]1CC/C(COC(=O)NCc1c[nH]c3ccc(Br)cc13)=C\CC[C@@]1(C)O[C@@H]21`, for which the growth was -56.5% (active). Turning to `Cc1ccc(-n2cc(-c3ccccc3)c3c2N=NN2CCN=C32)cc1`, the growth is 101%. On to `O=C1c2cccc3c(-c4ccc5c(c4)ncn5C4CCCCC4)ccc(c23)C(=O)N1CCO`, for which the growth is 109%.

With `CN1CCN(c2ccc(NC3=C(Cl)C(=O)c4ncccc4C3=O)cc2C(F)(F)F)CC1`, the growth was -62.5% (active).

Turning to `COc1ccc(/C=N/NC(=O)c2cnn3c2NC(c2ccccc2)C3)cc1OC` (stereo not given), the growth is 0.386% (active).

With `O=C(Cn1c[n+](CC(=O)c2ccc(-c3ccccc3)cc2)c2ccccc21)Nc1cccc2cccnc12`, the growth is 7.5% (active). For the molecule `Cc1nn(-c2ccccc2)c(Cl)c1/C=C/C(=O)c1ccc(F)cc1`, the growth is 87%. The same measure for `COc1cc(/C=C\c2cc(/C=C\c3ccc(O)c(OC)c3)n(C(=O)COc3ccccc3)n2)ccc1O`: 8.84% (active); for `COc1ccc2c(c1)oc1c(C)c3c(c(C)c12)C(=O)N(CCN1CCOCC1)C3=O`: 105%; for `COc1cc2c(cc1OC)C(=O)/C(=C/c1cc(C)c(O)c(C)c1)S2`: -9.36% (active). `COc1ccc(C/C(C)=C(/c2ccc(OCCCN(C)C)cc2)c2ccc(OC(C)=O)cc2)cc1`: the growth is 48.4%. As to `C=C(C)[C@@H]1CC[C@]2(C(=O)N[C@H](CO)Cc3ccccc3)CC[C@]3(C)[C@H](CC[C@@H]4[C@@]5(C)CCCNC(C)(C)[C@@H]5CC[C@]43C)[C@@H]12`, the growth was -93.6% (active). On to `O=C(CCN1CCCC1)Nc1ccc2c(NCCCc3ccccc3)c3ccccc3nc2c1`, for which the growth is -87.8% (active).

As for `COc1ccc(C(=O)c2nc3ccccc3n2CC(=O)c2ccc(F)cc2)cc1`, the growth was -16.4% (active). As for `C=C1C(=O)O[C@H]2[C@H]1CC/C(CNC(=O)CCc1ccc(OC)cc1)=C\CC[C@@]1(C)O[C@@H]21`, the growth is 14.3%. As for `O=S(=O)(NCCNc1nccc(-c2c(-c3cccc(F)c3)nc3sccn23)n1)c1ccc(Br)cc1`, the growth was 21.3%. Turning to `Cc1ccc(CNc2c3ccccc3nc3cc(NC(=O)CCN4CCCC4)ccc23)cc1`, the growth is 8.86% (active).

Take `CC(=O)[C@@H]1CC[C@]2(C(N)=O)CC[C@]3(C)[C@H](CC[C@@H]4[C@@]5(C)CCCNC(C)(C)[C@@H]5CC[C@]43C)[C@@H]12`: the growth is 83.9%.
